# Rows were chosen to be rich in hits. Some 7.3% of all compounds tested hit in one or more screens of this group.
# FLuc counter: qHTS profiling assay for firefly luciferase inhibitor/activator using purifed enzyme and Km concentrations of substrates (counterscreen for miR-21 project); Luciferin 4-monooxygenase (Photinus pyralis), P08659; purified FLuc, Km substrates, luminescence inhibition; Potency, µM (top dose mostly 57.5 µM), most hits filed as inhibitors; 6.9% of 360,000 active; AID 588342, 2011; also: nearly all actives have a fitted effect of over 55% in size
# Target sequence (P08659 whole entry, looked up): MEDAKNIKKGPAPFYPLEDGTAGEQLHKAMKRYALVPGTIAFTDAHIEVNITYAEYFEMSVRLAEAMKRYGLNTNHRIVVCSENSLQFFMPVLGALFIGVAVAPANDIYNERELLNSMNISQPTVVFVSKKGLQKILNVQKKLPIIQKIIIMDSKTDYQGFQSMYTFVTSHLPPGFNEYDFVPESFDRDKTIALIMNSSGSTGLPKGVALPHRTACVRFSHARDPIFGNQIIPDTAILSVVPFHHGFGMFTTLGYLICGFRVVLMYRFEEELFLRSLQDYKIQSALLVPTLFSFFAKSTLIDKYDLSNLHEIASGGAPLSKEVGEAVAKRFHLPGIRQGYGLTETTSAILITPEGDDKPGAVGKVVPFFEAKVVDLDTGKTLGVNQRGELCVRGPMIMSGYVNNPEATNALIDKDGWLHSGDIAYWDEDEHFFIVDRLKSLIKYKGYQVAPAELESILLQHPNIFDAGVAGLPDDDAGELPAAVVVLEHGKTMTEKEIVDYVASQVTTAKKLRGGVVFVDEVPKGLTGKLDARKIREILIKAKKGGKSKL
#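 Purified P. pyralis luciferase, 10 nM final, with Km-level 10 uM D-luciferin and 10 uM ATP in 50 mM Tris acetate pH 7.5, 10 mM Mg acetate, 0.01% Tween-20, 0.05% BSA; 6-point qHTS titration about 60 µM downward; luminescence read.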
# SMN2 splice enh: qHTS Assay for Enhancers of SMN2 Splice Variant Expression. HEK293 SMN2-luciferase splicing reporter, luminescence, 30-36 h. Potency, µM (doses to about 46.1 µM), actives largely listed as activators. 2.8% of 210,000 active. AID 1458, 2008; also: nearly all actives have a fitted effect of over 55% in size
#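 qHTS luciferase splicing reporter: luminescence rises when SMN2 exon 7 is included in transfected HEK293 cells. Compound exposure lasted 30-36 h at 37C, with 4.5 mM final sodium butyrate as control, followed by a ONE-Glo read.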
# Rab9 promoter act: qHTS Assay for Rab9 Promoter Activators. Huh7 Rab9 promoter-luciferase reporter, luminescence, 24 h. Potency, µM (highest dose often 9.22 µM), most hits filed as activators. 2.8% of 320,000 active; also: nearly all actives have a fitted effect of over 60% in size
#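 Quantitative HTS format; Huh7 Rab9-luciferase reporter cells (1500/well) receive compound 2 h post-plating, incubate 24 h at 37 °C, then get luciferase reagent for 10 min before luminescence reading.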
# ELG1 genotox: qHTS screen for small molecules that induce genotoxicity in human embryonic kidney (HEK293T) cells expressing luciferase-tagged ELG1. AID 504466, 2011. 1.3% of 330,000 active. Potency, µM (highest dose often 46 µM), hits mostly activators. HEK293T ELG1-luciferase reporter, luminescence, 16 h; also: nearly all actives have a fitted effect of over 60% in size
#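 HEK293T cells expressing luciferase-tagged ELG1 were exposed to compound or DMSO vehicle for 16 hr at 37 °C and 5% CO2. Luciferase activity was then measured with ONE-Glo after 30 min at room temperature.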
# NPC1 prom act: qHTS Assay for NPC1 Promoter Activators | Huh7 NPC1 promoter luciferase reporter, 24 h | Potency, µM (series often up to 9.22 µM), hits mostly activators | 2.4% of 320,000 active | AID 485313, 2010; also: nearly all actives have a fitted effect of over 60% in size
#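 Huh7 cells stably carrying NPC1 promoter–luciferase, plated in Opti-MEM with 10% FBS for 2 h, were exposed to compound in DMSO for 24 h at 37 °C; luciferase reagent was added for 10 min and luminescence read.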
# Luc counter: Counterscreen for Luciferase (Kinase-Glo TM) Inhibition. Potency, µM (doses to about 38.3 µM), usual class: inhibitors. Luciferin 4-monooxygenase (Photuris pensylvanica), Q27757. AID 1379, 2008. Kinase-Glo luciferase, ATP luminescence, 8 min. 0.28% of 200,000 active; also: nearly all actives have a fitted effect of over 60% in size
#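 Luminescence was the read-out, taken after 8-minute incubation at ambient temperature. Luciferase turned over luciferin with 10 uM ATP in imidazole pH 7.2 buffer containing KCl, MgCl2, Tween 20 and BSA.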
# Hits are given with their value; - = inactive; ? = inconclusive; . = no result shown; ! = not confirmed by another sample; [ ] = another dose, or the depositor's remark. Calls follow the shape of the dose curve; as a rule, active = well fitted curve in the direction sought with a large enough effect; inconclusive = small, poorly fitted or top-dose-only effect, or another doubt; inactive = no such curve, though single readings can be large; an effect the other way counts as inactive or inconclusive.
SMILES,FLuc counter,SMN2 splice enh,Rab9 promoter act,ELG1 genotox,NPC1 prom act,Luc counter
C#CCO,.,-,.,.,.,.
C=CCOC(C)=O,.,-,.,.,.,.
NC(Cc1nc2ccccc2[nH]1)c1ccc(Cl)cc1 (centres undefined),11µM,.,?,13µM,-,.
O=C(c1ccc(F)cc1)C(Cc1ccccc1)N1CCCCC1 (centres undefined),19µM,-,?,-,-,-
Cc1cccc(Cn2cccc(C(=O)Nc3nc4ccccc4s3)c2=O)c1,6µM,.,.,.,.,.
CSCC[C@@H](N)P(C)(=O)O,.,-[9.22 µM],.,.,.,-[7.66 µM]
Cc1cc(C)n(-c2ccc(NN=C(C#N)C#N)cc2)n1,15µM,.,-,-,-,.
C[C@@H]1CC[C@@H]2N(C1)C[C@H]1[C@@](O)([C@H](O)C[C@]3(O)[C@H]4CC[C@H]5[C@]6(O)O[C@]4(C[C@]13O)[C@@]5(C)CC[C@@H]6O)[C@@]2(C)O,.,-[9.22 µM],.,.,.,-[7.66 µM]
O=S(=O)(O)/C(=C\c1ccccc1)c1ccccc1 (tested in a mixture with another compound),.,-[9.22 µM],.,.,.,-[7.66 µM]
Cc1ccc(-c2nnc(Nc3ccc(OC(F)(F)Cl)cc3)c3ccccc23)cc1S(=O)(=O)NC(C)(C)CO,5.36µM,-,.,.,.,.
CCNC(C)(C)[C@@H](SS)c1ccc(Br)cc1,.,-[9.22 µM],.,.,.,-[7.66 µM]
CC1CC(OP(O)(=S)c2ccc(N(C)C)cc2NC(=O)c2cccs2)CC(C)(C)C1 (centres undefined),10.7µM,-,-,-,-,-
O=S(=O)(NCCO)c1cc[c]([Sb])cc1,.,-[9.22 µM],.,.,.,-[7.66 µM]
Nc1ccc(Oc2ccc(N)cc2)cc1,.,-,.,.,.,.
COc1ccccc1NC(=O)Oc1cccc(OC(=O)c2ccccc2)c1,?,.,-,-,-,.
Cc1ccc(-c2nc3ccccc3c(=O)n2-c2ccncc2)cc1,-,-,-,-,-,-
Cc1cc(C(=O)Nc2ccccc2)nn1C(C)(C)C,6.7µM,.,2.2µM,?,2.2µM,.
CCCCOC(=O)c1ccccc1N,.,-,.,.,.,.
CN(C)C(=O)Oc1cccc(-c2cn3cc(Cl)ccc3n2)c1,3µM,11µM,?,-,?,-
c1ccc(NC2=Nc3ccccc3CC2)cc1,?,-,?,16µM,?,-
CCN(CC)C(=O)c1ccc(NC(=O)c2cccc(F)c2)cc1,15µM,-,-,?,-,-
Cc1cc(NC(=O)c2noc3c2CCCCC3)no1,15.1µM,?,?,?,?,-
Nc1cc2nc3ccccc3nc2cc1N,19µM,.,-,-,?,.
COCCCOc1ccnc(CS(=O)c2nc3ccccc3[nH]2)c1C (centres undefined),?,.,2.82µM,-,3.16µM,-
O=C1NC(=O)C(=Cc2ccc(Oc3ccc([N+](=O)[O-])cc3)cc2)C(=O)N1,-,-,-,-,-,-
SMILES,FLuc counter,SMN2 splice enh,Rab9 promoter act,ELG1 genotox,NPC1 prom act,Luc counter
COc1ccc(C/C(=N\OC(C)=O)c2ccc(OC)cc2)cc1,0.6µM,.,-,-,-,.
C[C@]12CC[C@@H](O)CC1CCC1C2CC[C@]2(C)C(=O)CC[C@@H]12 (some centres undefined),.,-,.,.,.,-
O=C(OCc1ccc(Cl)c(Cl)c1)c1ccccn1,15µM,-,-,-,-,-
O=C(Oc1ccc2ccc(OC(=O)N3CCOCC3)cc2c1)N1CCOCC1,?,-,-,-,-,-
O=[As](O)(O)c1ccc(N=Nc2ccc([As](=O)(O)O)cc2)cc1,.,-[9.22 µM],.,.,.,-[7.66 µM]
CCCCCCOC(=O)c1ccccc1N,17µM,-,-,?,-,-
Clc1ccc(C(Cl)(Cl)Cl)cc1Cl,.,-,.,.,.,.
COc1cccc(N2C(=O)NC(=O)/C(=C/c3ccc4c(c3)Cc3ccccc3-4)C2=O)c1,21µM,-,-,-,-,-
C=CCCC#N,.,-,.,.,.,.
c1ccc(CCNCc2ccccc2)cc1,-,-,-,-,-,-
Cc1ccc2nc(NC(=O)c3cccn(Cc4ccccc4F)c3=O)sc2c1,-,.,.,.,.,.
CC1=C/C(=N\NC(=S)NCCc2ccccc2)CC(C)(C)C1,21µM,?,-,-,-,-
COc1ccc(CNCC(=O)N2CCC3(CC2)OCCO3)cc1,-,-,-,-,-,-
O=C1NC(=S)N(c2ccccc2)C(=O)/C1=C/c1ccco1,19µM,.,-,-,-,.
CN1C(=O)C(=Cc2ccc(N3CCCCC3)o2)C(=O)N(C)C1=S,?,-,-,-,-,-
O=P(O)(O)CCP(=O)(O)O,.,-[9.22 µM],.,.,.,-[7.66 µM]
CNCC[C@@H](Oc1ccc(C(F)(F)F)cc1)c1ccccc1,-,-,-,-,-,-
COC(=O)C(O)(c1ccc(NC(=O)NC2CCCCC2)cc1)C(F)(F)F (centres undefined),12µM,?,?,?,?,-
Cc1ccc(N=Cc2c(O)n(C)c(=O)n(C)c2=O)cc1,12µM,.,-,-,-,.
Nc1ccc(Oc2cccc(Oc3ccc(N)cc3)c2)cc1,19µM,-,-,-,-,-
O=C1NC(=O)N(c2ccc3c(c2)OCO3)C(=O)/C1=C/c1ccc(N2CCCCC2)o1,-,-,-,-,-,-
CC[C@H](C)[C@H](NC(=O)[C@H](CCCN=C(N)N)NC(=O)[C@H](CCCN=C(N)N)NC(=O)[C@H](CC(C)C)NC(=O)[C@H](Cc1ccccc1)NC(=O)CNC(=O)CNC(=O)[C@@H](N)Cc1ccc(O)cc1)C(=O)O,.,-,.,.,.,.
Fc1cccc(F)c1-c1nc(-c2ccc(Cl)cc2)no1,5.4µM,.,2.8µM,?,4µM,.
C[C@H](c1ccccc1)N1CCN([C@@H](C)c2ccccc2)CC1,.,-[9.22 µM],.,.,.,-[7.66 µM]
COc1ccc(N2C(=O)/C(=C/C=C/c3ccccc3[N+](=O)[O-])C(=O)NC2=S)cc1,24µM,-,-,-,-,-
SMILES,FLuc counter,SMN2 splice enh,Rab9 promoter act,ELG1 genotox,NPC1 prom act,Luc counter
CC(=O)Nc1ccccc1C(=O)OCC(=O)c1ccccc1Cl,9.53µM,-,3.55µM,?,?,-
CN1C(=O)C(=Cc2ccc(SC3CCCCC3)o2)C(=O)N(C)C1=O,17µM,-,-,-,-,-
Cc1ccc(-c2cc(-c3ccccc3)cc(-c3ccccc3)[n+]2-c2ccccc2C(=O)O)cc1,-,.,-,-,-,.
Brc1cccc(-c2ccccc2)c1,.,-,.,.,.,.
CN=C=O,.,-,.,.,.,.
C#CCN1C(=O)S/C(=C\c2ccc(N3CCOCC3)cc2C)C1=O,2.39µM,-,2.82µM,?,?,-
C[N+](C)(C)CC#CCOC(=O)Nc1cccc(Cl)c1,.,-,-,.,-,-
CCOc1cccc(N2C(=O)/C(=C/c3ccco3)C(=O)NC2=S)c1,21.3µM,.,-,-,-,.

# Compound activity (PubChem BioAssay)
